# Test results reported in the supplement of paper PMC12669797.
# Values joined by “and” are separate entries in the source; they are usually repeats but may differ in a detail not shown here. Equal entries are not always repeated. Structures can show the parent of a compound that is named as a salt. ± gives the standard deviation of the averaged measurements.
# Columns and labels:
# [1] = tested on: ES2; experiment: cell viability relative to DMSO control (MTS) (fraction of DMSO control); higher = more viable cells / less growth inhibition; conditions: 10 µM; 48 h
# In short: (§1)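 After 24 h of growth in 96-well plates at 5000 cells per well, TOV-21G and ES2 clear cell carcinoma cells were treated for 48 h with a 367-compound […] library at 10 µM final concentration. Cell viability was measured by MTS assay and expressed relative to vehicle control wells as a fraction.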
# [2] = tested on: TOV-21G; experiment: as above; conditions: 10 µM; 48 h
# In short: as §1
SMILES,cell viability [1],cell viability [2]
COC(=O)[C@H](CC(C)C)NC(=O)c1ccc(NC[C@@H](N)CS)cc1-c1ccccc1,1.09,0.633
O=C(Nc1cccc2cccnc12)c1ccc(N2C(=O)[C@@H]3[C@H](C2=O)[C@@H]2C=C[C@H]3C2)cc1 [IWR-1-endo],0.998,0.582
CN(C)CC[C@H](CSc1ccccc1)Nc1ccc(S(=O)(=O)NC(=O)c2ccc(N3CCN(Cc4ccccc4-c4ccc(Cl)cc4)CC3)cc2)cc1[N+](=O)[O-],0.713,0.358
CC(C)CC(NC(=O)CNC(=O)OCc1ccccc1)C(=O)NC(Cc1ccccc1)C(=O)CCl (stereo unspecified),0.398,0.479
CC(C)c1cc(/C=C(\C#N)C(=O)NCCCc2ccccc2)cc(C(C)C)c1O,1.3 ± 0.21,0.938 ± 0.063
Cc1ccc(NC(=O)c2cccc(N(C)C)c2)cc1NC(=O)c1ccc(O)cc1,0.951,0.888
N#C/C(=C\c1ccc2oc(=O)[nH]c2c1)C(=O)c1ccc(O)c(O)c1,0.972,1.13
Nc1cccc2c1CN(C1CCC(=O)NC1=O)C2=O (stereo unspecified) [lenalidomide],0.928,0.954
NS(=O)(=O)c1ccc(Nc2nc(OCC3CCCCC3)c3[nH]cnc3n2)cc1,0.699,0.784
Cc1nc2c(O)cccc2c(=O)[nH]1,1.04,0.856
COc1cc(Nc2ncc3c(n2)-c2ccc(Cl)cc2C(c2c(F)cccc2OC)=NC3)ccc1C(=O)O,0.769,0.619
CCN1/C(=C/C(C)=O)Sc2ccc(OC)cc21,0.857,1.01
C[C@]1(c2nc3c(C(N)=O)cccc3[nH]2)CCCN1 [ABT-888 (Veliparib)],0.897,0.892
C[C@@H](N)[C@H]1CC[C@H](C(=O)Nc2ccncc2)CC1,1.09 and 0.911,0.922 and 0.973
O=C1Nc2ccc(I)cc2/C1=C\c1cc(Br)c(O)c(Br)c1 [RAF1 kinase inhibitor I],1.1,1.03
CNCCCN1c2ccccc2CCc2ccccc21 [desipramine hydrochloride],0.954,0.745
O=C(O)c1ccccc1Nc1ccccc1 [N-phenylanthranilic acid],1.02,0.995
Cc1[nH]c(/C=C2\C(=O)Nc3ccc(S(=O)(=O)N(C)c4cccc(Cl)c4)cc32)c(C)c1C(=O)N1CCN(C)CC1,0.402,0.639
Cc1cc(N)c2ccccc2[n+]1CCCCCCCCCC[n+]1c(C)cc(N)c2ccccc21 [Dequalinium],0.383,0.42
Cc1c[nH]c(/C=C2\C(=O)Nc3ccccc32)c1CCC(=O)O,1.1,1.08
N#CC[C@H](C1CCCC1)n1cc(-c2ncnc3[nH]ccc23)cn1 [Ruxolitinib],0.979,0.776
CNC(=O)c1ccccc1Sc1ccc2c(/C=C/c3ccccn3)n[nH]c2c1 [Axitinib],0.917,0.841
CC(=O)O[C@H]1C(=O)[C@@]2(C)[C@H]([C@H](OC(=O)c3ccccc3)[C@]3(O)C[C@H](OC(=O)[C@H](O)[C@@H](NC(=O)c4ccccc4)c4ccccc4)C(C)=C1C3(C)C)[C@]1(OC(C)=O)CO[C@@H]1C[C@@H]2O [Paclitaxel],0.467,1.25
CCN(CC)CCNC(=O)c1c(C)[nH]c(/C=C2\C(=O)Nc3ccc(F)cc32)c1C [sunitinib malate],0.439,0.555
CC(ONC(=O)c1cc(C(F)(F)F)cc(C(F)(F)F)c1)C(=O)Nc1ccc(Cl)cc1 (stereo unspecified),1.24,1.21
O=CN1CCN(c2ccc(/C=C3\C(=O)Nc4ccccc43)cc2)CC1,1.13,1.2
CC1=Nc2ccc(Cl)cc2S(=O)(=O)N1 [Diazoxide],0.816,0.996
Cc1cn(-c2cc(NC(=O)c3ccc(C)c(Nc4nccc(-c5cccnc5)n4)c3)cc(C(F)(F)F)c2)cn1 [nilotinib],0.751,0.709
